AmpC inh no detg: qHTS Inhibitors of AmpC Beta-Lactamase (assay without detergent) | P00811 | 0.52% of 330,000 active | Potency, µM (doses to about 57.1 µM), without a hit: top-dose activity change, negative = inhibition, hits mostly inhibitors | AmpC nitrocefin hydrolysis, absorbance 480 nm, 0.0001% Triton;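 further: plate controls were no compound for no effect and no enzyme for full effect; nearly all actives have a fitted effect of over 20% in size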
Target sequence (P00811 whole entry, looked up): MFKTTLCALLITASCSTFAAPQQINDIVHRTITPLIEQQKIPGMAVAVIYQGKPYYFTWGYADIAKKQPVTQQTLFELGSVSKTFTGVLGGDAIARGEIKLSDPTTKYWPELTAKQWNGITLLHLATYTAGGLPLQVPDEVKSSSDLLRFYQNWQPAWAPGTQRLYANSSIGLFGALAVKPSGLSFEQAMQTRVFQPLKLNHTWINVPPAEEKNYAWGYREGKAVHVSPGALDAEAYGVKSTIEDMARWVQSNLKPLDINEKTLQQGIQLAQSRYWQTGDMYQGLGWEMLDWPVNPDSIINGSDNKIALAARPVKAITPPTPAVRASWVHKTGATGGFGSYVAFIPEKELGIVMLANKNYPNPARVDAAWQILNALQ
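AmpC (5.3 nM in the dispensed reagent) in 20 mM phosphate pH 7.0 with 0.01% (detergent screen) or 0.0001% Triton X-100 was preincubated with compounds for 15 min at room temperature. Nitrocefin was then added from an 800 uM solution, and hydrolysis was followed at 480 nm.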
AmpC detergent: qHTS Inhibitors of AmpC Beta-Lactamase (assay with detergent) | AmpC hydrolysis of nitrocefin, absorbance 480 nm, 0.01% Triton | 0.041% of 370,000 active | Potency, µM (titrated, usually from 114 µM), inactives show top-dose activity change, negative = inhibition, most hits filed as inhibitors;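 further: 0% = no-compound wells and -100% = no-enzyme wells; nearly all actives have a fitted effect of over 25% in size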
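20 mM phosphate pH 7.0 + 0.01% (detergent screen) or 0.0001% Triton X-100; 5.3 nM AmpC reagent; cpd preinc 15 min RT; nitrocefin (800 uM stock) to start; A480 q20 s × 4 min; Activity was normalised to no-enzyme and no-compound control wells.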
Sm TGR block: qHTS Assay for the Inhibitors of Schistosoma Mansoni Peroxiredoxins. Potency, µM (highest dose often 114 µM), for inactives: at the highest dose activity change, negative = inhibition, actives largely listed as inhibitors. 3% of 360,000 active. Schistosoma mansoni thioredoxin glutathione reductase (TGR), Q962Y6. AID 485364, 2010. purified TGR, DTNB reduction, TNB absorbance 405 nm; further: nearly all actives have a fitted effect of over 60% in size
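First, TGR (20 nM dispensed) and NADPH were mixed with compound. Second, a 15 min room-temperature incubation followed. Third, further NADPH and then DTNB were added to start the reaction. Finally, TNB absorbance was monitored kinetically.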
* hit, by the source's call; ? = inconclusive; . = no result shown; [ ] = remark or other dose. Hits are enriched below; roughly 3.3% of the tested compounds scored in any of these assays. The call rests on the fitted dose curve; in most records, active means well fitted curve in the direction sought with a large enough effect; inconclusive means small, poorly fitted or top-dose-only effect, or another doubt; inactive means no such curve, though single readings can be large; an effect the other way counts as inactive or inconclusive. Unless noted, on the % scale 0 is the no-effect control and ±100 the full control effect; potency means the concentration at half of the fitted maximal effect.

SMILES | AmpC inh no detg | AmpC detergent | Sm TGR block
COc1cccc(CNC(=O)COC(=O)c2nc(Cl)c(Cl)c(Cl)c2Cl)c1 | -31% | ? | 3.2µM*
O=C(Nc1ccc(-c2cn3ccsc3n2)cc1)C1COc2ccccc2O1 (configuration not stated) | 16µM* | ? | 7%
Cc1ccc(S(=O)(=O)Cc2cc(F)c([N+](=O)[O-])cc2[N+](=O)[O-])cc1 | -41% | 0% | 1.8µM*
Cc1cc(C(=O)COC(=O)c2ccc(F)cc2)c(C)n1C | -15% | . | .
Cc1ccc2oc3c(c(=O)c2c1)C(c1cccc(O)c1)N(c1ccccn1)C3=O (configuration not stated) | 3.5µM* | -5% | 3%
COc1cccc(CN2CCNC(=O)C2CC(=O)NCCn2nc(C)cc2C)c1OC (configuration not stated) | 37% | 2% | ?
CCCCNC(=O)C1CCC(CNS(=O)(=O)c2ccc(Cl)cc2)CC1 (configuration not stated) | . | 0% | 0%
C/C(=N\NC(=O)c1ccc(NS(=O)(=O)c2cccs2)cc1)c1ccccc1 | -40% | 2% | 0%
CCc1ccccc1N1CC(c2nnc(NC(=O)c3ccco3)s2)CC1=O (configuration not stated) | . | 16% | 1%
COc1ncccc1-c1nnn(-c2ccc(Cl)nc2)n1 | -7% | 8% | 25µM*
CC(=O)N1c2ccc(S(=O)(=O)NCC3CCC(C(=O)Nc4cc(C)ccc4C)CC3)cc2CC1C (configuration not stated) | . | 11% | 4%
COc1ccccc1/C=C/C=C1\Oc2c(ccc(O)c2CN2CCN(CCO)CC2)C1=O | 184% | -6% | ?
CC(=O)Nc1nc2n(n1)C(c1ccccc1)C=C(c1ccccc1)N2 (configuration not stated) | -21% | -10% | 4µM*
COc1cc2c(C(=O)N3CCN(c4ccc(F)cc4)CC3)cn(CC(C)C)c(=O)c2cc1OC | . | 3% | -6%
CCC(=O)N1CCc2cc(S(=O)(=O)NC(Cc3ccccc3)C(=O)Nc3ccc(Cl)cc3)ccc21 (configuration not stated) | . | 3% | 4%
Nc1c(Cl)ncnc1N/N=C/c1cccc(O)c1 | -25% | ? | ?
COC1CCN(C(=O)c2ccc3oc(Cc4ccc(Cl)cc4)nc3c2)CC1 | 118% | 0% | -1%
CC(=O)Nc1ccc(C(=O)N(C)C(C(=O)Nc2ccc(C)cc2)c2ccccn2)cc1 (configuration not stated) | -29% | 3% | -4%
COc1ccc(C(=O)Nc2ccc(N3CCOCC3)cc2)cc1OC | -4% | ? | 24%
COc1ccc(NC(=S)NC(=O)CC(C)C)c(OC)c1 | -29% | ? | 40µM*
CC(=O)c1ccc(NC(=O)c2ccc(-c3nc(COc4ccc(C)cc4)c(C)o3)cc2)cc1 | . | 2% | 11%
CCCCCCCCCCC[N+](C)(C)CC/C=C1/c2ccccc2Sc2ccc(Cl)cc21 | 176% | -11% | 1.8µM*
O=C1c2ccccc2C(=O)N1c1cccc(-c2csc(Nc3ccc4c(c3)OCO4)n2)c1 | -40% | -2% | 50µM*
Clc1ccc(CCNc2nc3ccccc3c3nc(-c4ccccc4)nn23)cc1 | . | -3% | 0%
O=C(Nc1cccc(Cl)c1)c1ccc2c(c1)OCCO2 | -29% | ? | 5%
SMILES | AmpC inh no detg | AmpC detergent | Sm TGR block
O=C(CSc1nnnn1-c1ccccc1)NC(=O)NCc1ccco1 | -27% | -4% | -26%
O=C(c1nnsc1S(=O)c1ccc(Cl)cc1)N1CCOCC1 (configuration not stated) | -36% | ? | 2.5µM*
Cc1nc(N2CCN(C(=O)c3ccco3)CC2)c2c3c(sc2n1)CCCC3 | 94% | -3% | 45µM*
COc1ccc(-c2ccc(NS(=O)(=O)c3ccc(F)c(C(F)(F)F)c3)cc2)nn1 | . | 2% | -11%
CN(C)c1ccc(CNC(=O)C2CCCN(S(=O)(=O)c3ccc4c(c3)CCCC(=O)N4)C2)cc1 (configuration not stated) | . | -2% | -9%
CCCC[n+]1c2ccccc2cc2ccccc21 | -24% | 32µM* | ?
COc1ccc(CCNC(=O)c2cnn(-c3ccc(C)c(C)c3)c2NC(=O)c2ccco2)cc1OC | . | -8% | 11%
COc1ccc(Br)cc1CNC(=O)C1CCN(c2nnc(-n3cccc3CNc3ccc(C)cc3)s2)CC1 | . | 0% | -18%
COc1ccc(N(CC(=O)Nc2cccc(Cl)c2)S(=O)(=O)c2c(C)[nH]c(=O)[nH]c2=O)cc1 | . | -7% | -1%
CCOc1ccc(CCNC(=O)c2cc(C)nc3c2c(C)nn3-c2cccc(F)c2)cc1 | . | -3% | 1%
